Calls of active or inactive are those of the source. Rule as the data show it, unless noted: active = inhibition above about 30%; inactive = the rest.
Assay: yeast transport mutant growth inhibition pilot in 384-well plates, post-Golgi transport modulator project (AID 636; in the data active = inhibition above about 31%)
Settings: absorbance 615 nm, about 18 h, active compounds read high

inhibition, inactive:
CCn1cc(C(=O)N=c2sc3ccccc3n2C)c(=O)c2ccc(C)nc21 1.41%
NC(=O)c1cccc(S(=O)(=O)N2CCCCC2)c1 -7.84%
CN(C)CCCNC(=O)c1ccc(CN(c2ccccc2)S(C)(=O)=O)cc1 0.91%
CC(=O)c1c(NCCc2ccccc2)cc(C)oc1=O -2.57%
Cn1c(SCc2nc3ccccc3c(=O)[nH]2)nnc1-c1ccco1 -7.84%
O=C1NC(c2ccccc2)(C(F)(F)F)SC2=CCCCCN12 (stereo unspecified) -3.29%
Cn1c(CCCNC(=O)c2ccccc2)nc2ccccc21 -8.65%
O=C(c1cccn2c(=O)c3cc(Cl)ccc3nc12)N1CCOCC1 -3.2%
Nc1ccc(-c2ccc(N)cc2C(F)(F)F)c(C(F)(F)F)c1 -0.65%
CCOC(=O)c1[nH]c2ccc(Br)cc2c1NC(=O)CNC -2.37%
CCn1nc(NC(=O)c2cccnc2)c2cc3ccccc3nc21 -8.38%

Assay: growth suppression of yeast trafficking mutant, preliminary HTS, modulators of trafficking downstream of Golgi apparatus project, 1536-format plate, OD 615 nm (AID 637)
Settings: yeast transport mutant growth, absorbance 615 nm, 18 h; active compounds read high

inhibition, inactive:
CC1C(c2ccccc2)N(C)CCC12NC(=O)NC2=O (stereo unspecified) -9.02%
COC(=O)c1cc(Br)c(=O)n(CCN2CCOCC2)c1 -0.49%
O=C(Nc1ccccc1C(=O)N1CCN(c2ccccc2)CC1)c1ccco1 4.43%
CC(C)CCNC(=O)NC(=O)COc1ccccc1C#N -5.4%
Cc1ccc2c(Cl)cc(Cl)c(OCc3c(C)noc3C)c2n1 13.3%
O=C(c1cccc(Cl)c1)N1CCN(Cc2ccncc2)CC1 6.89%
Cn1c(=N)n(CC(=O)O)c2ccccc21 -5.4%
O=C(Nc1ccccc1)c1cccc(N2CCCC2=O)c1 -9.52%
Fc1ccc(-c2csc3nnc(SCc4cccnc4)n23)cc1 8.33%
COc1ccc(CNC(=O)c2cc(-c3ccc(OC)c(OC)c3)on2)cc1 -3.83%
CCN(CC)CCOC(=O)c1c(C)oc2ccc(O)cc12 -6.94%
COc1ccccc1Nc1ccc(C(=O)NC2CCCCC2)cn1 -3.11%
CCCCn1nnnc1SCC(=O)Nc1cccc(C)n1 3.5%
COc1nc(OC)nc(N2CCC(C(=O)NC3CCCCCC3)CC2)n1 -2.3%
COC(=O)[C@H](C)NC(=O)Nc1cc(OC)ccc1OC -0.48%
Cc1ccc(CNC(=O)C2CCCN(S(=O)(=O)c3cccnc3)C2)cc1 (stereo unspecified) -4.18%
OCc1nc2ccccc2n1CC(O)Cn1ccc2ccccc21 (stereo unspecified) 8.36%
Cc1cc(C)cc(N2CCCn3c2nc2c3c(=O)n(CCN3CCOCC3)c(=O)n2C)c1 -3.44%
Cn1c(=O)c2c([nH]c(=O)n2C)n(C)c1=O 7.21%
CCNCC(O)COCC(O)CNCC (stereo unspecified) -0.5%
CCOC(=O)N1CCN(c2ncnc3c2[nH]c2ccc(OC)cc23)CC1 -5.65%
COc1ccc(N2CCN(CCCNC(=O)C3CCCN(S(=O)(=O)c4cnc[nH]4)C3)CC2)cc1 (stereo unspecified) -4.26%
Cn1cnc(S(=O)(=O)Nc2ccc(C(F)(F)F)cc2)c1 -11.7%
Cc1nc2ccccn2c1/C(O)=C1\C(=O)C(=O)N(CCN2CCOCC2)C1c1cccs1 (stereo unspecified) 0.67%
COc1cc(CN2CCN(C(=O)CC(C)C)CC2)cc(OC)c1O -4.6%
COc1ccccc1C(=O)Nc1ccc(S(=O)(=O)N2CCOCC2)cc1 4.59%
CC(=O)Nc1ccc(OC(=O)c2cccs2)cc1 -4.59%
CN(C)C(=O)Cn1c(SCC(=O)NC2CCCCC2)nc2ccccc21 0.16%
CCC(=O)Nc1c(C#N)c2nc3ccccc3nc2n1-c1ccccc1C 8.85%
CCn1cc(C(=O)N=c2sc3ccccc3n2C)c(=O)c2ccc(C)nc21 -2.83%
NC(=O)c1cccc(S(=O)(=O)N2CCCCC2)c1 2.62%
CN(C)CCCNC(=O)c1ccc(CN(c2ccccc2)S(C)(=O)=O)cc1 -7.87%
CC(=O)c1c(NCCc2ccccc2)cc(C)oc1=O -4.83%
Cn1c(SCc2nc3ccccc3c(=O)[nH]2)nnc1-c1ccco1 6.89%
O=C1NC(c2ccccc2)(C(F)(F)F)SC2=CCCCCN12 (stereo unspecified) -3.33%

Source: PubChem BioAssay
